Each structure is given as a SMILES string. Unmarked numbers belong to inactive results. Inconclusive results are not listed. The source made the active and inactive calls. Unless noted, calls follow the shape of the dose curve; as a rule, active = well fitted curve in the direction sought with a large enough effect in the repeat runs; inconclusive = weak or mixed curves; inactive = no such curve, though single readings can be large; an effect the other way counts as inactive or inconclusive.

Test [1] is described as follows: qHTS RealTime-Glo MT Cell Viability Assay in HEK293 cells - 24 hour (AID 1224886). Also: top concentration of the series differs between compounds; nearly all actives have a fitted effect of over 50% in size. An outline of the steps:
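HEK293 cells were seeded at 600 cells/well together with NanoLuc luciferase and cell-permeant prosubstrate, preincubated 5 h at 37 C/5% CO2, then given compound in DMSO by pintool. Luminescence from viable-cell prosubstrate reduction was read repeatedly over 40 h.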
On the technique in general: In qHTS, concentration-response curves come from the screen itself.

Test [2] in a line: qHTS RealTime-Glo MT Cell Viability Assay in HEK293 cells - 8 hour (AID 1224887). Also: top concentration of the series differs between compounds; nearly all actives have a fitted effect of over 50% in size. An outline of the steps:
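Kinetic, non-lysing viability readout. Seed HEK293 (600/well) with reagent, incubate 5 h at 37 C/5% CO2, pin 23 nL compound in DMSO, incubate at 37 C, read luminescence at 0, 8, 16, 24, 32, 40 h.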

The nature of test [3]: A CellTox Green Cytotoxicity Assay to monitor cytotoxicity in HEK293 cells - 16 hour (AID 1224888). Also: nearly all actives have a fitted effect of over 35% in size. An outline of the steps:
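Real-time, in one plate: 600 HEK293 cells/well with dead-cell DNA dye, pinned compound after 5 h, 37 C incubation over 40 h; viable cells give no appreciable fluorescence.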

Test [4] can be described thus: qHTS RealTime-Glo MT Cell Viability Assay in HepG2 cells - 0 hour (AID 1224889). Also: nearly all actives have a fitted effect of over 50% in size. Also: potency is read from the fitted curve at half-maximal effect. An outline of the steps:
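HepG2 cells were seeded at 600 cells/well together with NanoLuc luciferase and a cell-permeant prosubstrate, preincubated 5 h at 37 C/5% CO2, then pin-dosed with compounds in DMSO. Nonlytic luminescence from viable cells was read at each time point.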

Test [5] can be described thus: A CellTox Green Cytotoxicity Assay to monitor cytotoxicity in HepG2 cells - 8 hour (AID 1224890). Also: nearly all actives have a fitted effect of over 45% in size. An outline of the steps:
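Cytotoxicity was tracked as dead-cell DNA fluorescence in HepG2 cells treated with test compounds at 37 C; each time-point value comes from one kinetic series spanning 0, 8, 16, 24, 32 and 40 h.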

Test [6] in a line: qHTS assay to identify small molecule antagonists of the estrogen receptor alpha (ER-alpha) signaling pathway using the BG1 cell line in the presence of 0.1 nM 17-beta-estradiol - cell viability counter screen (AID 1259241). Also: nearly all actives have a fitted effect of over 40% in size. An outline of the steps: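 Estradiol-stimulated (0.1 nM) VM7Luc4E2 cells exposed to compounds 22 hr; viability measured by fluorescence of cleaved CellTiter-Fluor substrate after 30 min.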

Test [7] can be described thus: qHTS assay to identify small molecule antagonists of the androgen receptor (AR) signaling pathway using the MDA cell line in the presence of 0.5 nM R1881 - cell viability counter screen (AID 1259242). Also: nearly all actives have a fitted effect of over 45% in size. An outline of the steps: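 Cells seeded at 3,000/well and allowed 5 hr at 37C, 0% CO2 before compound transfer and R1881 (0.5 nM final) addition; 16 hr later, live-cell protease fluorescence indicated cytotoxicity.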

Test [8] concerns the target Estrogen receptor (Homo sapiens) (UniProt P03372). Briefly: qHTS assay to identify small molecule antagonists of the estrogen receptor alpha (ER-alpha) signaling pathway using the BG1 cell line in the presence of 0.1 nM 17-beta-estradiol (AID 1259244). Also: nearly all actives have a fitted effect of over 50% in size. An outline of the steps: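 Luciferase signal from VM7Luc4E2 ERE-reporter cells, co-dosed with test compound and 0.1 nM final 17beta-estradiol for 22 h, read with ONE-Glo.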

A short description of test [9]: qHTS assay to identify small molecule phospholipidosis (PLD) inducers (AID 1259344; active = well fitted curve in the direction sought with a large enough effect; an effect the other way counts as inactive or inconclusive). An outline of the steps: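 Accumulated phospholipid, stained red by LipidTOX during 24 h compound treatment of HepG2 cells at 37 C, is quantified from images as pit number and intensity, normalised per cell using Hoechst-stained nuclei.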
Test [10] is described as follows: qHTS assay to identify small molecule HDAC inhibitors (AID 1259364).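 Also: wild-type HCT-116 cells with endogenous class I/II HDAC activity; top concentration of the series differs between compounds; nearly all actives have a fitted effect of over 45% in size.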 An outline of the steps: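 HCT-116 wt cells, 1,500/well, overnight attach. Compounds (DMSO) 2 h, 37 °C. HDAC-Glo I/II, 30 min RT. Luminescence.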
Test [11] in a line: qHTS assay to identify small molecule HDAC inhibitors - cell viability counter screen (AID 1259365). An outline of the steps: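 After overnight seeding at 1,500 cells per well, wild-type HCT-116 cultures took up compounds in DMSO for 2hr at 37 C. Viable cell content came from luminescence with CellTiter-Glo.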
The nature of test [12]: qHTS assay to identify small molecule agonists of the sonic hedgehog signaling (Shh) pathway - cell viability counter screen (AID 1259366). Also: nearly all actives have a fitted effect of over 50% in size. An outline of the steps:
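Same-well cytotoxicity read. Gli1-Luc reporter 3T3 cells; compounds 24hr, 37C/5% CO2; CellTiter-Fluor fluorescence.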

Test [13] can be described thus: qHTS assay to identify small molecule agonists of the sonic hedgehog signaling (Shh) pathway (AID 1259368; calls by dose curve;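 also: NIH/3T3-derived 3T3Gli1-Luc cells carrying a stable Gli1-driven firefly luciferase reporter; series mostly up to about 92 µM; nearly all actives have a fitted effect of over 15% in size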). An outline of the steps: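 Following a 24 hr incubation with DMSO-dissolved compounds at 37 C, 5% CO2, Gli1-Luc NIH/3T3-derived cells received luciferase reagent for 30 min at room temperature prior to luminescence measurement.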
The nature of test [14]: qHTS assay to identify small molecule antagonists of the sonic hedgehog signaling (Shh) pathway (AID 1259369; calls by dose curve; also: nearly all actives have a fitted effect of over 45% in size). An outline of the steps:
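Read-out is luminescence from a firefly luciferase gene controlled by the Gli1 response element, in 3T3Gli1-Luc cells pre-incubated 4hr then exposed to compounds and conditioned medium for 24hr.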

The target of test [15] is Estrogen receptor beta (Homo sapiens) (UniProt Q92731). Nature of the test: qHTS assay to identify small molecule agonists of the estrogen receptor beta (ER-beta) signaling pathway (AID 1259377; active = well fitted activation curve with a large enough effect in the signal ratio in the repeat runs, not every such curve was filed as active; the % refers to the signal ratio). An outline of the steps:
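Read-out: beta-lactamase FRET fluorescence. Cell line: ER-beta-UAS-bla HEK293T in 2% charcoal-stripped FBS. Exposure: 16 hr at 37C. Substrate step: 2 h at room temperature.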

For test [16] the target is unchanged. Nature of the test: qHTS assay to identify small molecule antagonists of the estrogen receptor beta (ER-beta) signaling pathway (AID 1259378; active = well fitted inhibition curve with a large enough effect in the signal ratio in the repeat runs, not every such curve was filed as active; the % refers to the signal ratio). An outline of the steps:
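Antagonist mode: compounds added to beta-lactamase reporter HEK293T ER-beta-UAS cells stimulated with E2 (1nM final), 16 hr at 37C. LiveBLAzer B/G FRET substrate, 2 hours room temperature, fluorescence read-out.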

Test [17] in a line: qHTS assay to identify small molecule agonists of the androgen receptor (AR) signaling pathway in the presence of an antagonist - cell viability counter screen (AID 1259379).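 Also: MDA-kb2 human breast cancer cells carrying an MMTV luciferase reporter; series mostly up to about 92 µM; nearly all actives have a fitted effect of over 25% in size.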 An outline of the steps:
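Each compound was tested at 15 concentrations on MDA-kb2 cells in the presence of 3.0uM nilutamide. Viability was measured by CellTiter-Fluor fluorescence after a 16 hr incubation at 37C in a CO2-free atmosphere.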

Test [18] can be described thus: qHTS assay to identify small molecule agonists of the estrogen receptor beta (ER-beta) signaling pathway - cell viability counter screen (AID 1259380). Also: nearly all actives have a fitted effect of over 30% in size. An outline of the steps: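 Compounds dissolved in DMSO were pin-transferred onto ER-beta-UAS-bla HEK293T cells that had settled 6 hr, and exposure ran 16 hr at 37C. Following the reporter read, CellTiter-Glo luminescence after 30 min at room temperature indicated cytotoxicity.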

The nature of test [19]: qHTS assay to identify small molecule antagonists of the sonic hedgehog signaling (Shh) pathway - cell viability counter screen (AID 1259367). Also: nearly all actives have a fitted effect of over 55% in size. An outline of the steps:
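CellTiter-Fluor signal in conditioned medium-stimulated 3T3 Gli1-Luc cells, 23 hr compound exposure, 37C.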
% is scaled to controls: 0 for no effect and ±100 for the full control effect.

Chain of Estrogen receptor (Homo sapiens) (P03372 whole entry, looked up): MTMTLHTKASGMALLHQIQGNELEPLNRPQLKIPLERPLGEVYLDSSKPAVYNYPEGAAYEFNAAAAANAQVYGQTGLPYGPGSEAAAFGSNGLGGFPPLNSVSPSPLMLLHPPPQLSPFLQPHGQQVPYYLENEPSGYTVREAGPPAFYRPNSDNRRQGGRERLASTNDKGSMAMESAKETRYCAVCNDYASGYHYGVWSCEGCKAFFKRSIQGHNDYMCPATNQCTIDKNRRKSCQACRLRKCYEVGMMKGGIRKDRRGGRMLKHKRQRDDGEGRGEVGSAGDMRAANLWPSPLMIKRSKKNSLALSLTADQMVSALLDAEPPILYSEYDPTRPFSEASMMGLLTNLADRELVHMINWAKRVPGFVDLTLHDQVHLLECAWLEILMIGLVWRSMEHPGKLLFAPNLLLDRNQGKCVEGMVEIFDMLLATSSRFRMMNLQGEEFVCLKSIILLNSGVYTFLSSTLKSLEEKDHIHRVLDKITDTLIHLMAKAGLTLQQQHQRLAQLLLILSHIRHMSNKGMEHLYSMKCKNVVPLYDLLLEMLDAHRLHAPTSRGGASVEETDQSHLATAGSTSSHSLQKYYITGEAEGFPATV
Chain of Estrogen receptor beta (Homo sapiens) (Q92731 whole entry, looked up): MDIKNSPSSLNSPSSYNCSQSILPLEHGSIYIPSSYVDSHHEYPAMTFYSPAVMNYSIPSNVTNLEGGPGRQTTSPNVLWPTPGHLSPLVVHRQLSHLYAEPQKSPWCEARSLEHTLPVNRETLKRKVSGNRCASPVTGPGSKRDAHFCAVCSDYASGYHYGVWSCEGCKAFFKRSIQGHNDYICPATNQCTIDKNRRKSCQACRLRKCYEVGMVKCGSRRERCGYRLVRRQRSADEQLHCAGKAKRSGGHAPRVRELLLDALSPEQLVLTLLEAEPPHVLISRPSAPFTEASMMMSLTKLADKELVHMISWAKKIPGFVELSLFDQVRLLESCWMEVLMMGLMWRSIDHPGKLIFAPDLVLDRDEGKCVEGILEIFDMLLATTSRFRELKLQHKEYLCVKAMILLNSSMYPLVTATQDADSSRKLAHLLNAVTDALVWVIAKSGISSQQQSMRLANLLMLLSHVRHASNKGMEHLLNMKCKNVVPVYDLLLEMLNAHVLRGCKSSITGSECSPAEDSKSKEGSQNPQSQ

Consider `CN(C)CCOC(=O)C(c1ccccc1)C1(O)CCCC1` (stereo unspecified), for which the Potency entry in test [1], in [2], in test [3], in [4], in [5] and in test [10] was “inactive” throughout. Further, the Potency result in test [14], in test [15] and in test [16] was “inactive” in each case. Further, the result in [6], in test [7], in [8], in test [9], in test [11] and in [12] was inactive. For the same molecule, the outcome in test [13], in test [17] and in test [18] was inactive.
Consider `CN1C[C@@H]2C[C@H]1CN2c1cc2c(cc1F)c(=O)c(C(=O)O)cn2C1CC1`, for which the activity change, negative = cytotoxicity in [1] is 4.15% [at 15.8 µM]; in test [2] it was 0.091% [at 15.8 µM]; in [4], 10% [at 15.8 µM]; in [6], -8.33% [at 19 µM]; in [11] it was 5.3% [at 19 µM]; in test [17], 0.0403% [at 19 µM]. In addition, the activity change, negative = cytotoxicity in [18] was 1.14% [at 19 µM]. The activity change in test [3] was -3.93% [at 15.8 µM, active compounds read high]; in test [13] it was -1.48% [at 18.9 µM]. Further, in test [5], the cytotoxicity increase is 6.75% [at 15.8 µM]. Besides, the values for the viability change, negative = cytotoxic in [7] and in [12] were -2.38% [at 19 µM] and -1.9% [at 19 µM], respectively. Further, the activity change, negative = inhibition in test [8] is -0.393% [at 19 µM]; in test [10], 2.17% [at 19 µM]; in [14], -3.45% [at 19 µM]. The molecule was classed as inactive in test [9]. For the same molecule, in test [15], the activation was 1.21% [at 19 µM].
On to `CC1CCc2c(N3CCC(O)CC3)c(F)cc3c(=O)c(C(=O)O)cn1c23` (stereo unspecified), for which the Potency result in [1], in [2], in test [3], in test [4], in [5] and in test [10] was “inactive” throughout. The Potency entry in [14] is “inactive”. Also, the result in [6], in test [7], in test [8], in test [9], in test [11] and in [12] was inactive. The result in [19], in test [13], in [17] and in test [18] was inactive.
With `C[C@]12CCC(=O)C=C1CC[C@H]1[C@@H]3CC[C@](O)(C(=O)CO)[C@@]3(C)C[C@H](O)[C@@]12F`, the Potency entry in test [1], in test [2], in test [3], in test [5], in test [10] and in test [14] was “inactive” each time. In test [16], the Potency entry was “inactive”. Besides, in [4], the Potency was 2.13 µM (active). Further, the outcome in test [6], in test [7], in test [8], in test [9], in test [11] and in [12] was inactive. The outcome in test [19], in test [13], in test [17] and in test [18] was inactive.
Consider `CCCCCCCCCCCCCCCCCC#N`, for which the Potency result in test [1], in [2], in [3], in [4], in test [5] and in [10] was “inactive” each time. Besides, the Potency result in test [14], in test [15] and in test [16] was “inactive” in each case. The outcome in test [6], in test [7], in [8], in test [11], in test [12] and in test [19] was inactive. Also, the outcome in [13], in test [17] and in [18] was inactive.
In the case of `COc1ccc2c(c1)c1c3n2CCN(C)C3=NCC1`, the Potency result in [1], in [2], in [3], in test [4], in test [5] and in test [10] was “inactive” in each case. In addition, the Potency result in test [14] is “inactive”. Moreover, the outcome in test [6], in test [7], in test [8], in test [9], in test [11] and in test [12] was inactive. Besides, the call in [13] and in test [17] was inactive.
As to `Cc1ncc([N+](=O)[O-])n1CC(C)O` (stereo unspecified), the Potency entry in test [1], in [2], in test [3], in test [4], in test [5] and in [10] was “inactive” each time. Moreover, the Potency entry in test [14] and in test [15] was “inactive” throughout. Moreover, the result in test [6], in test [7], in test [8], in [9], in test [11] and in [12] was inactive. For the same molecule, the molecule was called inactive in test [19], in test [13], in test [17] and in test [18].

The values are drawn from PubChem BioAssay (Tox21).
